About 8,600 (12%) of roughly 69,000 compounds showed an effect of 50% or more. Many of the other results were omitted from the sample, so strong results are more common in it than they were.
Each compound was assayed on Plasmodium berghei (assay: Screen against P. berghei liver stage (PbLuc), transformed with Luciferase, at 10uM). Settings: tested at 10 uM.
Assay type: functional, HepG2
Compound CC1NC(=O)COC12CCN(C(=O)Cc1ccsc1)CC2 (stereo not given) has an INHIBITION of -28.6%.
Compound CC(=O)NCC1CCC2(CCN(c3nccc(C4CCCC4)n3)CC2)O1 (stereo not given) has an INHIBITION of 42.1%.
Work on O=C(CCc1ccco1)N1CCc2[nH]nc(COc3ccccc3)c2C1 yielded an INHIBITION of 32.7%.
COc1ccc(CN2CC[C@H]3[C@H](CO[C@H]3CNC(=O)N(C)C)C2)cc1 showed an INHIBITION of 4.61%.
NC(=O)Cn1cc(NC(=O)N2CCN(c3ccccc3)CC2)cn1 gave an INHIBITION of -65.7%.
For O=C(NCCCn1nc2ccccn2c1=O)Nc1ccc(F)cc1F, the INHIBITION was -17%.
Compound CCC1=NN2C(=N)C(=Cc3cccn3-c3cccc(Cl)c3)C(=O)N=C2S1 has an INHIBITION of 73.7%.
Cc1cnn(CC2CCCCN2C(=O)c2nccnc2N)c1 (stereo not given) gave an INHIBITION of -19.9%.
With Cc1nc(C2CCCN2CC(=O)NCCOc2ccccc2)no1 (stereo not given) the INHIBITION was 50.4%.
With COc1ccc(CNC(C)c2ccccc2Cl)c(OC)c1OC (stereo not given) the INHIBITION was 48.3%.
Cc1nn(C)c2c(NCc3ccccn3)ncnc12 gave an INHIBITION of 42.1%.
For CC1CN(c2ncnc3sccc23)CCN1c1nccs1 (stereo not given), the INHIBITION was 60.2%.
CC(C)OC[C@H]1CCC[C@]12CN(S(=O)(=O)c1cccs1)CCO2 was tested, and the INHIBITION was 45.2%.
Work on COCCCNC(=O)c1cc(-c2ccc(OC)cc2)nn1C yielded an INHIBITION of 3.19%.
O=C(COc1cccc2c1CCC2=O)NCc1ccccc1Cl showed an INHIBITION of 50%.
With O=C(NCC1CC1)C1CCC2(CCN(C(=O)c3cccs3)CC2)O1 (stereo not given) the INHIBITION was -14.7%.
For CC(C)NC(=O)c1ccc2nnc(C3CCN(C(=O)NC(C)C)C3)n2c1 (stereo not given), the INHIBITION was 8.85%.
Work on c1ccc(-n2ccc(CNCC3CCCN3c3cccnn3)n2)cc1 (stereo not given) yielded an INHIBITION of 16.9%.
In the case of O=C(c1ccncc1)N1CCC2(CC1)CC(Oc1cccnc1)CO2 (stereo not given), the INHIBITION is reported as 35.8%.
In the case of COc1cc(CNC(=O)c2cc(Cl)ccc2F)ccn1, the INHIBITION is reported as 11.4%.
CC(C)c1nc(C2CCCN(C(=O)CCCn3cccn3)C2)no1 (stereo not given) showed an INHIBITION of -29.8%.
With Cc1ccc(C(=O)NCCNCC2CNc3ccnn3C2)cc1 (stereo not given) the INHIBITION was 7.67%.
In the case of CNC(=O)c1cn[nH]c1C1CCCN1C(=O)c1ccccn1 (stereo not given), the INHIBITION is reported as -20.6%.
With CC(CNC(=O)c1cnccn1)Oc1ccc(F)cc1 (stereo not given) the INHIBITION was 69.9%.
For CN(CCc1cn[nH]c1)C(=O)C(c1ccc(F)cc1)N(C)C (stereo not given), the INHIBITION was 43.7%.
CC(C)NC(=O)N1CCC2(CCC(=O)N2CCN(C)C)CC1 showed an INHIBITION of 60.5%.
COc1ccc(C(=O)Nc2c(C)nn(C(C)C)c2C)cc1 showed an INHIBITION of 10%.
With COc1ccc(Br)cc1SCCS(C)(=O)=O the INHIBITION was 29%.
For CC1Cc2cc(-c3cncn3CC(=O)NC(C)(C)C)ccc2N1C (stereo not given), the INHIBITION was 52%.
Cn1cc(CN2CCCN(C(=O)c3ccc4ccccc4n3)CC2)cn1 was tested, and the INHIBITION was 52.35%.
Cn1cc(CN2CCCN(C(=O)c3ccccn3)CC2)cn1 was tested, and the INHIBITION was -13.35%.
Compound COCCC(=O)N1CCCC1c1csc(Nc2ncccn2)n1 (stereo not given) has an INHIBITION of 36.7%.
COc1ccccc1C1=NOC(CC2(C(=O)O)CCOCC2)C1 (stereo not given) showed an INHIBITION of 29.2%.
Compound Cc1sc2ncnc(N3CCC(N(C)Cc4cnn(C)c4)CC3)c2c1C has an INHIBITION of 61.2%.
For COc1cccc(CSCC(=O)NCc2cccnc2)c1, the INHIBITION was 54.5%.
CCc1nc2ccccc2n1C(CC)C(=O)N(C)Cc1noc(C)n1 (stereo not given) was tested, and the INHIBITION was 31.1%.
Compound Cn1cc(S(=O)(=O)NCC(C)(O)c2ccsc2)cn1 (stereo not given) has an INHIBITION of 16.3%.
CCOCC1CN(C(=O)c2cscn2)Cc2nnn(CC3CC3)c21 (stereo not given) gave an INHIBITION of 13.6%.
Compound Cn1nnc2c1CCN(CC1CC1)C2COCc1ccccc1 (stereo not given) has an INHIBITION of 39.8%.
CC(Cn1cccn1)NC(=O)C1=Cc2ccccc2OC1 (stereo not given) showed an INHIBITION of -40.7%.
Work on O=C(c1cccnc1)N1Cc2ccccc2OCC1Cn1ccnc1 (stereo not given) yielded an INHIBITION of 24.8%.
Compound Cc1cnn(CC2CN(Cc3nc4ccccc4nc3C)CCO2)c1 (stereo not given) has an INHIBITION of 58%.
With COCC(=O)N1CC(C(=O)NCC2CC2)C2(CCOCC2)C1 (stereo not given) the INHIBITION was 15.8%.
With CCc1noc(CN2CCC(NC(=O)c3ccc(C)s3)CC2)n1 the INHIBITION was -30%.
CNc1cc2c(nn1)CCN(C(=O)c1cc(C)no1)C2 gave an INHIBITION of -65.3%.
In the case of Cn1nc(CN2CCC(c3ccncc3)CC2)c2c(Cl)cccc21, the INHIBITION is reported as -18.1%.
COCC(=O)N1CCCC2(CCN(Cc3cccc(C)n3)C2=O)C1 (stereo not given) was tested, and the INHIBITION was 43.9%.
With CCN(CC)S(=O)(=O)c1ccc(C(=O)NC(C)(C#N)C2CC2)cc1 (stereo not given) the INHIBITION was -5.1%.
In the case of Cc1nn(C)c(Cl)c1C1CCCN1C(=O)c1ccnc(N(C)C)c1 (stereo not given), the INHIBITION is reported as -65.3%.
With CCC(C)N(Cc1sccc1C)C(=O)c1cnc[nH]1 (stereo not given) the INHIBITION was 9.41%.
In the case of N#Cc1ccc(C2CC(=O)Nc3c2cnn3C2CCCC2)cc1 (stereo not given), the INHIBITION is reported as -11.1%.
Cc1c(C2=NS(=O)(=O)N(C)C(C(=O)Nc3ccc(Br)cc3)=C2)cnn1C gave an INHIBITION of 49.9%.
For CC(NC(=O)NCCC1=CCCCC1)c1nncn1C (stereo not given), the INHIBITION was 15.7%.
CN(C)C(=O)[C@@H]1C[C@@H]2CCN(C3CCOCC3)C[C@@H]2O1 gave an INHIBITION of 14.5%.
Compound Cc1cc(C[S+]([O-])CC(=O)NCc2cccc(Cl)c2)no1 (stereo not given) has an INHIBITION of 49.8%.

From ChEMBL document CHEMBL4513216, “Probing the Open Global Health Chemical Diversity Library for Multistage-Active Starting Points for Next-Generation Antimalarials” (ACS Infect Dis, 2020)
